# Screening data from PubChem BioAssay.
# Shown are actives, neighbours in structure and some others; about 0.41% of the full set was active somewhere.
# TRPML1 agonist: qHTS for Agonists of the Human Mucolipin Transient Receptor Potential 1 (TRPML1); 410,000 compounds, 0.12% hits; TRPML1-expressing cells, Ca2+ dye fluorescence, FDSS; Mucolipin-1 (Homo sapiens), Q9GZU1; AID 624414, 2012; activation, % (concentration not given with the values); in the data active = activation above about 50%; inconclusive = mostly about 30% to 49%; note: 0% is about no effect
# Target sequence (Q9GZU1 whole entry, looked up): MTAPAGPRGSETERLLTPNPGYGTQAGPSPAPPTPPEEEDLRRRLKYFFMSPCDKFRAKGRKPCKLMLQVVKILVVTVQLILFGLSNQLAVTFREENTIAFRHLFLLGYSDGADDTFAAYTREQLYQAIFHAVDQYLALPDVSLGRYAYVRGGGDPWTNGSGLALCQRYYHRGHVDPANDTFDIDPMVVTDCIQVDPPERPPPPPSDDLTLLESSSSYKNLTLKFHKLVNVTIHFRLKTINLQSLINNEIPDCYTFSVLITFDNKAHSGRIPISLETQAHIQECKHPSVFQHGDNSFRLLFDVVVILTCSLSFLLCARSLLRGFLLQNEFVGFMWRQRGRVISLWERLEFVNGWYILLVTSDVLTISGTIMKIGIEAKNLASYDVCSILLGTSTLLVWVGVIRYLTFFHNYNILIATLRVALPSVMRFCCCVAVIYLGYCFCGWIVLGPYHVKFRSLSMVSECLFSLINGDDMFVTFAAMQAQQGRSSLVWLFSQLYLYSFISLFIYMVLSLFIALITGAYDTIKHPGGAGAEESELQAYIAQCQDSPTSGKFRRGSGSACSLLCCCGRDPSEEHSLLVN
#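 In this qHTS format, compounds were pin-transferred onto Ca8-dye-loaded TRPML1-DL cells induced with Tet overnight, and intracellular Ca2+ fluorescence was recorded kinetically for 110 s after a 10 s baseline. A subsequent 4uM final 54-4 (EC80) addition followed by a second 110 s read served as the antagonist phase.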
# TRPV1 potentiator: HTS Assay for Compounds that Act as Potentiators of the Vanilloid Receptor 1; Transient receptor potential cation channel subfamily V member 1 (Homo sapiens), Q8NER1; potentiation, % at 8.33 µM; AID 540277, 2011; 320,000 compounds, 0.02% hits; TRPV1-expressing cells, Fluo-8 calcium influx, capsaicin EC20 potentiation; in the data active = potentiation above about 80%; inconclusive = between about 30% and that limit; note: 0% is about no effect
#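 Fluo-8 calcium influx in TRPV1-expressing cells, kinetic read (ex 480/em 520 nm). Compound added and read 3 min for agonist activity, followed by capsaicin at EC20 final and 2 min further read for enhancement.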
# TRPV1 ag: HTS Assay for Compounds that Act as Agonists of the Vanilloid Receptor 1. activation, % at 8.33 µM. AID 540275, 2011. TRPV1-expressing cells, Fluo-8 calcium influx, agonist mode. 320,000 compounds, 0.19% hits. Transient receptor potential cation channel subfamily V member 1 (Homo sapiens), Q8NER1; in the data active = activation above about 80%; inconclusive = between about 30% and that limit; note: 0% is about no effect
#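 Fluo-8 calcium influx in TRPV1-expressing cells, kinetic read (ex 480/em 520 nm). Compound added and read 3 min for agonist activity, followed by capsaicin at EC20 final and 2 min further read for enhancement.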
# TRPML1 blocker: qHTS for Inhibitors of the Human Mucolipin Transient Receptor Potential 1 (TRPML1); AID 624415, 2012; 390,000 compounds, 0.02% hits; activity change, negative = inhibition, % (concentration not given with the values); TRPML1-inducible cells, Ca2+ dye fluorescence, FDSS; hits give low values; inhibition of EC80 agonist-evoked calcium signal; in the data active = activity change below about -50%; inconclusive = between about -30% and that limit;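 note: stimulus is agonist 54-4 at its EC80 concentration; % is set by controls: 0 for no effect and ±100 for the full control effect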
#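 Calcium fluorescence in TRPML1-DL cells induced overnight with Tet: a 110 s read after compound pin addition, then a 110 s antagonist read after challenge with 54-4 at 4 uM final (EC80).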
# AT treatment: qHTS Assay for Identifying a Potential Treatment of Ataxia-Telangiectasia; AID 485349, 2010; 320,000 compounds, 0.19% hits; F2112 A-T fibroblasts, KAP-1 phosphorylation AlphaLISA; neocarzinostatin DNA damage 30 min before lysis; Potency, µM (doses to about 57.5 µM), inactives show at the highest dose activation, usual class: activators; active = well fitted activation curve with a large enough effect; inconclusive = small, poorly fitted or top-dose-only effect; inactive = no such curve, though single readings can be large or run the other way; note: potency is the fitted concentration of half-maximal effect; % of control where 0% means no effect; nearly all actives have a fitted effect of over 45% in size
#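 ATM-like activity read as KAP-1 phosphorylation via AlphaLISA donor/acceptor antibody pairs after lysis and 6 hr at 25C. Cells were ATM-null patient fibroblasts (F2112, hTERT), dosed 60 min, then exposed to the DSB inducer NCS for 30 min.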
# * = called active by the depositor; u = inconclusive; x = no result shown; ! = not confirmed by another sample.
SMILES,TRPML1 agonist,TRPV1 potentiator,TRPV1 ag,TRPML1 blocker,AT treatment
O=C(NCCC1=CCCCC1)c1ccc(Cl)c(S(=O)(=O)N2CCOCC2)c1,0,-13,82*,10,0%
O=C(NCc1ccccc1)c1ccc(C(=O)NCc2ccccc2)cc1,0,x,x,-22,x
CN(C)c1ccc(/C=C/c2c(F)cnc3ccccc23)cc1,4,x,x,x,x
C[C@H](NC(=O)OC(C)(C)C)C(=O)NCC1CCC(C(=O)N[C@@H](Cc2ccccc2)C(=O)O)CC1 (some centres undefined),-1,-17,6,4,3.5µM*
COc1ccc(C(=O)Nc2cccc(/C=C/c3nc4ccccc4c(=O)[nH]3)c2)cc1,1,-1,0,25,20µM*
O=C(O)CC1NC(=S)N(c2ccccc2)C1=O (centres undefined),0,-1,1,-6,2%
Cc1cccc(C)c1NC(=O)COC(=O)c1cc(=O)c2ccccc2o1,x,8,3,x,3.5µM*
CCCCn1nnnc1C(c1ccccc1)N1CCN(c2ncc(C(F)(F)F)cc2Cl)CC1 (centres undefined),68*,x,x,x,x
Cc1ccc(C)c(N2CCN(C(c3ccc(N(C)C)cc3)c3nnnn3C(C)(C)C)CC2)c1 (centres undefined),0,-10,11,-5,-2%
Cc1cc[n+](C2CCCCC2)c2ccccc12,0,x,x,x,x
CC(C)c1ccc(OCC(=O)Nc2ccncc2)cc1,1,-14,95*,7,-6%
CC(C)C(NC(=O)c1ccccc1NC(=O)C(C)(C)C)C(=O)N1CCOCC1 (centres undefined),1,x,x,3,6%
CC(C)(C)n1ncc2c(=O)n(Cc3ccc(C#N)cc3)cnc21,0,x,x,-5,x
CC(=O)NNC(=S)NC(=O)c1ccc(C)cc1,-1,2,-1,7,-5%
C=C[C@@H]1c2ccccc2N(S(=O)(=O)c2ccc(C)cc2)[C@H](c2ccccc2)C1(C#N)C#N,63*!,2,3,-21,11%
O/N=C(/CI)c1ccc2ccccc2c1,0,x,x,x,x
CCC(C)Sc1ccc(-c2nc3ccc(C)cn3c2NCc2ccccc2)cc1OC (centres undefined),-1,30,88*,67,u
CSc1cccc(NC(=O)/C=C/c2ccccc2)c1,1,-7,u,22,-3%
CC(C)(C)n1ncc2c(=O)n(Cc3c(Cl)ccc(Cl)c3Cl)cnc21,1,x,x,-2,x
O=S(=O)(Nc1cccc2cccnc12)c1ccccc1,8,-17,19,12,u
CN(Cc1ccccc1F)C(=O)c1ccc(Oc2ccccc2)cc1,3,-8,25,30,14µM*
CCN(CC)c1ccc2cc(S(=O)(=O)c3ccc(Cl)cc3)c(=O)oc2c1,17,-21,u,-4,25µM*
O=C(C[n+]1cccc(Br)c1)c1ccc(I)cc1,0,x,x,x,x
O=[N+]([O-])c1ccc(C=CC=Cc2ccccc2)cc1,1,x,x,-2,x
C=CCn1c(NS(=O)(=O)c2ccccc2)c(S(=O)(=O)c2ccc(C)cc2)c2nc3ccccc3nc21,0,13,-3,u,22µM*
SMILES,TRPML1 agonist,TRPV1 potentiator,TRPV1 ag,TRPML1 blocker,AT treatment
O=C(/C=C/c1ccc(Cl)c(Cl)c1)Nc1cccnc1,2,x,x,0,x
O=C(c1ccccc1)c1c2c(cc3sc4ccccc4[n+]13)-c1cccc3cccc-2c13,54*,17,u,7,8%
CN1/C(=C\C=O)C(C)(C)c2ccccc21,1,1,0,4,4%
COC(=O)c1ccccc1NC(=O)c1cnn2c1NC(=C1CC1)C=C2C(F)F,-1,x,x,x,x
O=C(c1cc(-c2ccc(Cl)c(Cl)c2)on1)N1CCCC1,x,-19,28,x,8%
C(=C\c1nc2ccccc2o1)/c1ccc2c(c1)OCO2,1,x,x,x,x
COc1cc(OC)c(/C=C/c2ccncn2)c(OC)c1,-1,x,x,x,x
C[n+]1c2cc(N)ccc2cc2ccc(N)cc21,104*,x,x,u,x
CC(C)(C)c1ccc(C(=O)NCCC(=O)N2CCN(c3ncccn3)CC2)cc1,69*,7,0,-14,0%
CS(=O)(=O)c1ccc2nc(NC(=O)c3ccco3)sc2c1,-1,-6,1,-3,4%
O=C(N/N=C/c1ccc(Br)s1)c1ccccn1,-1,-19,87*,-7,3%
Cc1nnc(SCC(=O)NC(=O)Nc2ccc3c(c2)OCCO3)n1N,1,1,1,-12,0.71µM*
CN1\C(=C/C=C/C=C/C=[N+](C)C)C(C)(C)c2ccccc21,86*,-12,u,5,-1%
C=CCc1cccc2cc(C(=O)NNC(=O)c3ccncc3)c(=O)oc12,0,-10,81*,-17,-6%
CN(Cc1ccc(C(F)(F)F)cc1)C(=O)c1ccc(Oc2ccccc2)cc1,x,-36,16,x,-3%
CN(C)c1ccc(NC(=O)c2cccc([N+](=O)[O-])c2)c2ccccc12,1,-12,83*,4,-5%
FC(F)Oc1ccc(-n2cc(-c3ccccc3)[n+]3c2CCCCC3)cc1,0,9,0,7,14µM*
O=C(CNc1cccc(C(F)(F)F)c1)N/N=C/C1CCCCC1,2,-30,97*,-23,-1%
C#CCOCCOCCOCCNc1nc(N2CCN(C(=O)[C@H](CCC(=O)O)n3cc(C(N)Cc4ccc(O)cc4)nn3)CC2)nc(N2CCN(C(=O)[C@H](CCCCN)n3cc(C(N)[C@H](C)CC)nn3)CC2)n1 (some centres undefined),x,-6,5,x,40µM*
O/N=C(/C[n+]1ccsc1)c1ccc(I)cc1,-1,x,x,x,x
CC1Cc2ccccc2N1Cc1nc2cc(C(F)(F)F)ccc2c(=O)[nH]1 (centres undefined),2,-9,1,-3,1%
O=C(Cc1ccc(F)cc1)Nc1cccc(-c2ccc3nncn3n2)c1,1,14,-1,-2,3%
Cc1nc2ccccc2nc1/C=C/c1ccc(N(C)C)cc1,14,x,x,x,x
CCCCCCCCCCCCCCCCCCN(CCCCCCCCCCCCCCCCCC)c1ccc(/C=C/c2ccc(C=O)cc2)cc1,0,x,x,x,x
CC(NC(=O)c1ccccc1NC(=O)c1ccccc1)C(=O)N1CCOCC1 (centres undefined),0,7,80*,-6,4%
O=C(COC(=O)c1cc(-c2cccs2)nc2ccccc12)c1ccccc1,1,x,x,12,x
COc1cc(/C=C(\C#N)C(=O)NCC2CCCO2)ccc1OCCC(C)C (centres undefined),52*,-33,29,-19,50%
Cc1cccc(C)c1N1CCN(C(c2cc3ccccc3o2)c2nnnn2C(C)(C)C)CC1 (centres undefined),54*,x,x,x,x
Cc1cc([N+](C)(C)C)cc(C)c1/C=C/c1ccnc2ccccc12,0,x,x,x,x
